IDE exosite FP: displaces the probe from the exo-site of human IDE; purified IDE, FL-6b probe fluorescence polarization; stronger effect = lower value; z-score at 20 µM; 17,000 tested, 6.3% active; AID 1259349;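 active = z-score of -3 or lower, meaning strong loss of probe binding signal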;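 note: His-tagged human IDE residues 42-1019 made in E. coli with 30 nM FL-6b probe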
Target sequence (P14735 42-1019 limits assumed): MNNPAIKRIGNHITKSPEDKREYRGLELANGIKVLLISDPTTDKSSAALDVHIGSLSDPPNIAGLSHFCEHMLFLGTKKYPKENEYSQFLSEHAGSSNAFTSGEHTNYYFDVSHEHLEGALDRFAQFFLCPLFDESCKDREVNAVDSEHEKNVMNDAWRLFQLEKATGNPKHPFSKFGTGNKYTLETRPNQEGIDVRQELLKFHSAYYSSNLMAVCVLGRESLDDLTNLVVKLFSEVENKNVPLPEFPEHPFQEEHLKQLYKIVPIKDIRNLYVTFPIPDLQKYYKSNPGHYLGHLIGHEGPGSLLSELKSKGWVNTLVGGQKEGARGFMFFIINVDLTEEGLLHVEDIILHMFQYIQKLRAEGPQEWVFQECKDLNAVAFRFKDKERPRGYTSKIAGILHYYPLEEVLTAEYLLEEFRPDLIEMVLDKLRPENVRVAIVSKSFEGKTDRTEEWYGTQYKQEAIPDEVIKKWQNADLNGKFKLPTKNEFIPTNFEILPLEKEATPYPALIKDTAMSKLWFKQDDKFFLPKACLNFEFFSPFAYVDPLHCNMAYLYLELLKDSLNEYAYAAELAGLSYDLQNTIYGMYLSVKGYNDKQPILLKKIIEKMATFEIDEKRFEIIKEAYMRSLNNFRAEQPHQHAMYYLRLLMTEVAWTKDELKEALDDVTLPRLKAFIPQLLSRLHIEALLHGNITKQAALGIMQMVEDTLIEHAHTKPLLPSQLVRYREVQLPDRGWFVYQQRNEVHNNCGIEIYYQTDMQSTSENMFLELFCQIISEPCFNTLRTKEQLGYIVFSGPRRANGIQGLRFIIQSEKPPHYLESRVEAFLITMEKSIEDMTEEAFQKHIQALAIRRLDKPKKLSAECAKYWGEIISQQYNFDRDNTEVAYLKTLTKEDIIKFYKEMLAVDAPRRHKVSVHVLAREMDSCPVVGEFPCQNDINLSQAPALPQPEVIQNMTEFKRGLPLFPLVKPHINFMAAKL
* hit, by the source's call; ! = a repeat was not active. The sample as a whole holds a higher share of hits than the screen did.

Results for OC[C@@H]1[C@@H](c2ccccc2)C2(CN(Cc3ccccc3F)C2)N1Cc1ccccc1F ?
IDE exosite FP: 0.9

How did O=C(Nc1ccccc1)N1CCCCN2[C@H](C1)[C@H](c1ccc(Br)cc1)[C@@H]2CO do in these assays?
IDE exosite FP: 4.9

What do the screens show for `COc1ccc2c3c([nH]c2c1)[C@@H](CO)N(Cc1cc(F)ccc1F)CC31CCN(C(=O)CN(C)C)CC1`?
IDE exosite FP: -1.5

Results for COc1ccccc1-c1ccc([C@H]2[C@@H](CO)N3CCCCN(S(=O)(=O)c4cn(C)cn4)C[C@@H]23)cc1 ?
IDE exosite FP: 0.4

How did CCCC(=O)N1CC2(C1)CN(Cc1cccnc1)[C@@H](CO)c1[nH]c3cc(OC)ccc3c12 do in these assays?
IDE exosite FP: -2.3

What do the screens show for `CCS(=O)(=O)N1CCCCN2[C@H](CO)[C@H](c3ccc(C#Cc4ccccc4OC)cc3)[C@@H]2C1`?
IDE exosite FP: -8.2*

How did Cc1ccccc1-c1ccc([C@@H]2[C@H]3CN(C(=O)Nc4ccccc4)CCCCN3[C@H]2CO)cc1 do in these assays?
IDE exosite FP: 0.79

What do the screens show for `CCC(=O)N1[C@H](CO)[C@@H](c2ccc(/C=C/c3ccccc3)cc2)C12CN(S(C)(=O)=O)C2`?
IDE exosite FP: -7.4*

How did Cc1ccccc1S(=O)(=O)N1CCCCN2[C@H](CO)[C@@H](c3ccc(-c4cncnc4)cc3)[C@@H]2C1 do in these assays?
IDE exosite FP: -4.6*

Results for C[C@@H]1CN([C@@H](C)CO)C(=O)c2cc(NS(=O)(=O)c3cccs3)ccc2O[C@@H](C)CCCCO[C@H]1CN(C)C(=O)c1ccncc1 ?
IDE exosite FP: 1.9

Results for COc1ccc2c3c(n(C)c2c1)[C@@H](CO)NCC31CN(S(=O)(=O)c2ccc(C)cc2)C1 ?
IDE exosite FP: -0.47

What do the screens show for `CO[C@@H](CN(C)C(=O)c1cc(Cl)cc(Cl)c1)[C@H](C)CN(C(=O)Nc1ccc(F)cc1)[C@H](C)CO`?
IDE exosite FP: 0.37

How did N#C[C@@H]1[C@H](c2ccc(-c3ccccc3F)cc2)[C@H](CO)N1C(=O)C1CCC1 do in these assays?
IDE exosite FP: 0.44

What do the screens show for `O=C(c1cccnc1)N1CC(=O)N2[C@H](C1)[C@H](c1ccc(/C=C/c3ccccc3)cc1)[C@@H]2CO`?
IDE exosite FP: -4.5*

How did Cc1ccccc1-c1ccc([C@@H]2[C@H](CO)N3CCCCN(S(=O)(=O)c4cn(C)cn4)C[C@@H]23)cc1 do in these assays?
IDE exosite FP: -16*

What do the screens show for `C/C=C/c1ccc([C@H]2[C@@H](CO)N3C(=O)CN(C(=O)Nc4ccc(OC)cc4)C[C@@H]23)cc1`?
IDE exosite FP: 0.83

Results for O=C(Cc1ccccc1)NC[C@H]1N[C@H](CO)[C@@H]1c1ccc(C2=CCCC2)cc1 ?
IDE exosite FP: 0.11

Results for CO[C@H]1CN(C)C(=O)c2ccc(NS(=O)(=O)CC(F)(F)F)cc2OC[C@@H](C)N(C(=O)NC(C)C)C[C@@H]1C ?
IDE exosite FP: -0.17

Results for CCN(C[C@H]1[C@H](c2ccccc2)[C@@H](CO)N1S(C)(=O)=O)C(=O)C1CC1 ?
IDE exosite FP: 3.2

Results for Cc1cccc(-c2ccc([C@@H]3[C@@H](CO)N4CCCCN(C(=O)c5ccncc5)C[C@H]34)cc2)c1 ?
IDE exosite FP: -3.1*

Results for N#C[C@H]1[C@@H](c2ccc(-c3ccccc3F)cc2)[C@H](CO)N1C(=O)C1CC1 ?
IDE exosite FP: -0.079

Results for O=C(C1CCOCC1)N1CC(=O)N2[C@H](CO)[C@@H](c3ccc(-c4cccnc4)cc3)[C@H]2C1 ?
IDE exosite FP: -1.7

What do the screens show for `Cc1cccc(S(=O)(=O)N2CCCCN3[C@@H](CO)[C@@H](c4ccc(-c5cccnc5)cc4)[C@@H]3C2)c1`?
IDE exosite FP: -3.3*

What do the screens show for `O=C(NC1CCCC1)N1CCCCN2[C@H](CO)[C@@H](c3ccc(-c4cccnc4)cc3)[C@H]2C1`?
IDE exosite FP: -0.77

Results for COc1cccc(NC(=O)N[C@@H]2C=C[C@H](CC(=O)NCc3ccncn3)O[C@H]2CO)c1 ?
IDE exosite FP: 0.18

Results for CC(C)NC(=O)N1CCCCN2[C@H](CO)[C@@H](c3ccc(C#C[C@H](C)O)cc3)[C@@H]2C1 ?
IDE exosite FP: 2.4

Results for CCCC#Cc1ccc([C@H]2[C@@H](CO)N3CCCCN(S(C)(=O)=O)C[C@@H]23)cc1 ?
IDE exosite FP: 1.4

How did O=C(c1ccccn1)N1CC(=O)N2[C@@H](CO)[C@@H](c3ccc(C#Cc4ccccc4)cc3)[C@@H]2C1 do in these assays?
IDE exosite FP: -20*

Results for CN1C(=O)c2cc(NC(=O)c3cscn3)ccc2OC[C@@H]2O[C@H](CC(=O)N3CCOCC3)CC[C@H]21 ?
IDE exosite FP: -0.59

What do the screens show for `CCS(=O)(=O)N1CCCCN2[C@H](CO)[C@@H](c3ccc(-c4ccccc4C)cc3)[C@H]2C1`?
IDE exosite FP: -1.7

Results for COCC(=O)N1CC2(C1)CN(Cc1cccc(F)c1)[C@H](CO)c1c2c2ccc(OC)cc2n1C ?
IDE exosite FP: -2.5

Results for O=C(Nc1ccccc1F)N1CC(=O)N2[C@H](CO)[C@H](c3ccc(C#Cc4ccccc4)cc3)[C@H]2C1 ?
IDE exosite FP: -1.9

How did CCS(=O)(=O)N1[C@H](CO)[C@H](c2ccc(C#CCC3CCCC3)cc2)[C@@H]1C#N do in these assays?
IDE exosite FP: 1.5

Results for CS(=O)(=O)N1CC(=O)N2[C@H](CO)[C@H](c3ccc(C#CC4CCCC4)cc3)[C@H]2C1 ?
IDE exosite FP: 1.2

Results for O=C(c1ccncc1)N1CCCCN2[C@@H](CO)[C@@H](c3ccc(-c4ccccc4)cc3)[C@@H]2C1 ?
IDE exosite FP: -0.96

What do the screens show for `CC=Cc1ccc2n(c1=O)C[C@H]1[C@H](CO)[C@@H](C(=O)N3CCc4ccccc4C3)[C@@H]2N1Cc1cocn1` (mixture of isomers)?
IDE exosite FP: 1.3

How did COc1cccc(-c2ccc([C@@H]3[C@@H](CO)N4C(=O)CN(C(=O)NC(C)C)C[C@H]34)cc2)c1 do in these assays?
IDE exosite FP: -3.5*

What do the screens show for `OC[C@H]1[C@@H](c2ccc(-c3ccc(F)cc3)cc2)[C@@H]2CN(Cc3cccnc3)CCCCN12`?
IDE exosite FP: -1.7

What do the screens show for `Cc1noc(C)c1NC(=O)N1C[C@H](O)COC[C@H]2O[C@@H](CC(=O)N[C@@H]3CCN(Cc4ccccc4)C3)CC[C@@H]21`?
IDE exosite FP: -0.42

What do the screens show for `CCNC(=O)C[C@H]1CC[C@H]2[C@@H](COC[C@@H](O)CN2C(=O)c2ccccn2)O1`?
IDE exosite FP: -0.62

Results for O=C(c1ccncc1)N1CC2(C1)[C@@H](c1ccccc1)[C@@H](CO)N2CC1CC1 ?
IDE exosite FP: -0.48

Results for COc1ccccc1-c1ccc([C@@H]2[C@@H](C#N)N(C(=O)C3CCC3)[C@H]2CO)cc1 ?
IDE exosite FP: -5.2*

What do the screens show for `CC(C)NC(=O)N1CCCCN2[C@H](C1)[C@H](c1ccc(Br)cc1)[C@@H]2CO`?
IDE exosite FP: 1.6

What do the screens show for `CCS(=O)(=O)N1CCCCN2[C@H](CO)[C@H](c3ccc(-c4ccccc4F)cc3)[C@H]2C1`?
IDE exosite FP: -2.2

Results for O=C(c1cccc(F)c1)N1CC(=O)N2[C@H](CO)[C@H](c3ccc(/C=C/c4ccccc4)cc3)[C@@H]2C1 ?
IDE exosite FP: -2.7

What do the screens show for `O=C(c1cccnc1)N1CC(=O)N2[C@H](C1)[C@@H](c1ccc(/C=C/c3ccccc3)cc1)[C@@H]2CO`?
IDE exosite FP: -7.7*

Assay outcomes: PubChem, Broad Institute
